Experimental data: publication PMC7862700, “An all-to-all approach to the identification of sequence-specific readers for epigenetic DNA modifications on cytosine”

Key:
Assay in all cases: DAPPL (digital affinity profiling via proximity ligation, sequencing); 10 mM Tris-HCl pH 7.5, 50 mM NaCl, 1 mM DTT, 4% glycerol, room temperature, 30 min; GST-TFs on glutathione beads, 16-mer random dsDNA library, 0.1% formaldehyde crosslink after washing; high values mean tight binding
Conditions in all cases: protein: recombinant; tags: N-terminal GST; dsDNA, one strand shown
FLI1 = molecular target: T1, FLI1 (Homo sapiens, UniProt Q01543 1-452)
T1 sequence: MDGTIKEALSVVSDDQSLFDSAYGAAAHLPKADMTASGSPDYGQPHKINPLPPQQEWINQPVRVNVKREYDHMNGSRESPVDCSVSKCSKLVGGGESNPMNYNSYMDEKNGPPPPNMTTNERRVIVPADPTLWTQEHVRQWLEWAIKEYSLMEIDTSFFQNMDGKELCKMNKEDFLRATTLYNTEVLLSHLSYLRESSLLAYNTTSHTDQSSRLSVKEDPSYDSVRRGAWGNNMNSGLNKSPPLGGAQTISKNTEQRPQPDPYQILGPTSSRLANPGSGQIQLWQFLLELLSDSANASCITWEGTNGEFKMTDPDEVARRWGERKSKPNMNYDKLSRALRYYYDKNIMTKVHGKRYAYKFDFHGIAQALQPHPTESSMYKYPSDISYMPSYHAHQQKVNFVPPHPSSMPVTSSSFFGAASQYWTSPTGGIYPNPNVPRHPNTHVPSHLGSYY
Method in brief: (§1)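 Human transcription factors fused to GST were expressed in yeast, captured on glutathione beads, given DNA barcodes and pooled with a GST-only negative control. Pools were incubated with 200 nmole of a 16-mer random double-stranded DNA library in Tris/NaCl/DTT/glycerol buffer at room temperature for 30 min. They were then washed, crosslinked with 0.1% formaldehyde, proximity-ligated (BsaI/T4 ligase, 1 h, 37 °C), PCR-amplified and sequenced on an Illumina NextSeq500. Binding signal is each 6-mer's read frequency for a factor divided by its frequency for the GST control.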

ELK1 = molecular target: T2, ELK1 (Homo sapiens, UniProt P19419 1-428)
T2 sequence: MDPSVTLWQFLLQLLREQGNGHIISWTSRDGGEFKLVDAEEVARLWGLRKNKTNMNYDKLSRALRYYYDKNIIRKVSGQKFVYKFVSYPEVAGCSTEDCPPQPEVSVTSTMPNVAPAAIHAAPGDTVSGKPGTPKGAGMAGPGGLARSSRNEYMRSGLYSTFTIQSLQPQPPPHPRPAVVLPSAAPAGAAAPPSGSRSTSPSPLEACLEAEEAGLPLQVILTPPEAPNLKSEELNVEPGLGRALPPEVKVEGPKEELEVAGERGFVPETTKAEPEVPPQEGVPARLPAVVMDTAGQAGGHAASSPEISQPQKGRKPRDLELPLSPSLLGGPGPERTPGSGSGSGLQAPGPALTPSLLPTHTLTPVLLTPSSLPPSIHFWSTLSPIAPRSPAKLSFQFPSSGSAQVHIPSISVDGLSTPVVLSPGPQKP
Method in brief: as §1

GABPA = molecular target: T3, GABPA (Homo sapiens, UniProt Q06546 1-454)
T3 sequence: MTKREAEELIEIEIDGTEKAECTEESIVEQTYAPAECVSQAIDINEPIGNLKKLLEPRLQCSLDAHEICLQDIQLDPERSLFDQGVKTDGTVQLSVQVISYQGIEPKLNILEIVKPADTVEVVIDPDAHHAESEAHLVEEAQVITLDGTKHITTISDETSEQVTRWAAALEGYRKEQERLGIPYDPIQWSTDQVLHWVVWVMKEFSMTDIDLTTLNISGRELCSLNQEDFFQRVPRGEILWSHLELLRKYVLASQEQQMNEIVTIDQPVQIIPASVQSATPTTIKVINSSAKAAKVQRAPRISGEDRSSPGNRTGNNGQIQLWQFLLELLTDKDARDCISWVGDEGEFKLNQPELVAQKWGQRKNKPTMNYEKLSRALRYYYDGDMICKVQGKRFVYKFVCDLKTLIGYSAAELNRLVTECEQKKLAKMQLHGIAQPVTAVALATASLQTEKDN
Method in brief: as §1

ERG = molecular target: T4, ERG (Homo sapiens, UniProt P11308 1-479)
T4 sequence: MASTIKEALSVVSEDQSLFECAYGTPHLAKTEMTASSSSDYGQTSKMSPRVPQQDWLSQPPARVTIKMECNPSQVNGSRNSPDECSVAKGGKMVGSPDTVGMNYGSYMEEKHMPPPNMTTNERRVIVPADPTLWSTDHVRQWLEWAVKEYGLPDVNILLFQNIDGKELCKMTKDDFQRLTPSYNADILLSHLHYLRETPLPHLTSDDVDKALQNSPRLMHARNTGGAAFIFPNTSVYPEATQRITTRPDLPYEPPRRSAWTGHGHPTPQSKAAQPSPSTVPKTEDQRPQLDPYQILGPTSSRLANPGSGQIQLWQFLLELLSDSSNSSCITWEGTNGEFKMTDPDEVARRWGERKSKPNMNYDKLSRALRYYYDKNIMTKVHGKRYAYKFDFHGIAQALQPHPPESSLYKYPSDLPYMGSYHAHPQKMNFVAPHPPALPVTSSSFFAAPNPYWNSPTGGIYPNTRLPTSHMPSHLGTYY
Method in brief: as §1

ELF1 = ELF1 (Homo sapiens, UniProt P32519 1-619)
Method in brief: as §1

EHF = molecular target: T5, EHF (Homo sapiens, UniProt Q9NZC4 1-300)
T5 sequence: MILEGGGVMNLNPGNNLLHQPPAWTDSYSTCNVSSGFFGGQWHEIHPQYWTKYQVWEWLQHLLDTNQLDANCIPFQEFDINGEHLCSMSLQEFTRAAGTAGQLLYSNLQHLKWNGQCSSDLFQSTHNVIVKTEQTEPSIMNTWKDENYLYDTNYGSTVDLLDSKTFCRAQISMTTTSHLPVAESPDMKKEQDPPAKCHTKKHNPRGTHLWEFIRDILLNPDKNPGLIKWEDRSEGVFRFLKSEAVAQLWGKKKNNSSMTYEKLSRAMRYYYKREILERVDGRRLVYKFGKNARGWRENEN
Method in brief: as §1

SPI1 = SPI1 (Homo sapiens, UniProt P17947 1-270)
Method in brief: as §1

SPIB = SPIB (Homo sapiens, UniProt Q01892 1-262)
Method in brief: as §1

ELK3 = molecular target: T6, ELK3 (Homo sapiens, UniProt P41970 1-407)
T6 sequence: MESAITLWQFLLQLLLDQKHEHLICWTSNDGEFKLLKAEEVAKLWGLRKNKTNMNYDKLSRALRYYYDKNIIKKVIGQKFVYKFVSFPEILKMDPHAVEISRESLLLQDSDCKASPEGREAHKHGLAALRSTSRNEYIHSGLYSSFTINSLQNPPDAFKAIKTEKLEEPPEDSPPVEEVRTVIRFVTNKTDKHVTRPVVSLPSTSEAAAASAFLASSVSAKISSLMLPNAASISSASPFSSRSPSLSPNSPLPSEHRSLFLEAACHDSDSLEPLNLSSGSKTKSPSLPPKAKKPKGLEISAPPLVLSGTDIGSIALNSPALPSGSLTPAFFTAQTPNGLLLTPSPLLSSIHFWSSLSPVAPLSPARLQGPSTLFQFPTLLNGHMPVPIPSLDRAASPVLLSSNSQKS
Method in brief: as §1

ELF1, sequence (P32519 whole entry): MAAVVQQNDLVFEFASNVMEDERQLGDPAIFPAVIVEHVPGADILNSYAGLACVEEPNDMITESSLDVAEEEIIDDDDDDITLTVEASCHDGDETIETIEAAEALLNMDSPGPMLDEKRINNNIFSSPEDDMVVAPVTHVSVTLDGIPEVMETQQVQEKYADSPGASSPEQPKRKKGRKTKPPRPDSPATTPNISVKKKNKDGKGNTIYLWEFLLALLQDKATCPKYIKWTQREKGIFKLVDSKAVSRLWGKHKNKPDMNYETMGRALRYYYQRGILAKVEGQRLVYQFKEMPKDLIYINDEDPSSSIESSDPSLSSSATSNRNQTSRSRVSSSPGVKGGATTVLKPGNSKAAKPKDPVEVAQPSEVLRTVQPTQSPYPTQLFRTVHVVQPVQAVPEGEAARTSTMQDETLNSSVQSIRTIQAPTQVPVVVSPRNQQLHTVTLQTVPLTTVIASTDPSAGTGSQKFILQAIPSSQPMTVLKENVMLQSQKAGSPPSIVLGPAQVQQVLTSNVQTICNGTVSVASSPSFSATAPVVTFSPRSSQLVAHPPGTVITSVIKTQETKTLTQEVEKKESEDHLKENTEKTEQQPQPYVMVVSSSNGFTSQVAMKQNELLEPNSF
SPIB, sequence (Q01892 whole entry): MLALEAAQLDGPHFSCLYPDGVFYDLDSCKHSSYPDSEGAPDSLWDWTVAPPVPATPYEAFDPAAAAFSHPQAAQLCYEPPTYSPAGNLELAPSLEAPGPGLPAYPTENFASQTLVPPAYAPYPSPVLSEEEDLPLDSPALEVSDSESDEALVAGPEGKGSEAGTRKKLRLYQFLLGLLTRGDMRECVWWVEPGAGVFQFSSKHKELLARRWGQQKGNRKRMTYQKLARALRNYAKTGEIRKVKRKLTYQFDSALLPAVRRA

Sequence | binding signal (FLI1) | binding signal (ELK1) | binding signal (GABPA) | binding signal (ERG) | binding signal (ELF1) | binding signal (EHF) | binding signal (SPI1) | binding signal (SPIB) | binding signal (ELK3)
TGTAAA | 1.22 fold enrichment (6-mer frequency, TF over GST control) | 1.06 fold enrichment (6-mer frequency, TF over GST control) | 1.08 fold enrichment (6-mer frequency, TF over GST control) | 1.15 fold enrichment (6-mer frequency, TF over GST control) | 1.14 fold enrichment (6-mer frequency, TF over GST control) | 1.13 fold enrichment (6-mer frequency, TF over GST control) | 1.26 fold enrichment (6-mer frequency, TF over GST control) | 1.2 fold enrichment (6-mer frequency, TF over GST control) | 1.09 fold enrichment (6-mer frequency, TF over GST control)
TACTCG | 1.33 fold enrichment (6-mer frequency, TF over GST control) | 1.29 fold enrichment (6-mer frequency, TF over GST control) | 1.34 fold enrichment (6-mer frequency, TF over GST control) | 1.14 fold enrichment (6-mer frequency, TF over GST control) | 1.34 fold enrichment (6-mer frequency, TF over GST control) | 1.16 fold enrichment (6-mer frequency, TF over GST control) | 1.22 fold enrichment (6-mer frequency, TF over GST control) | 1.18 fold enrichment (6-mer frequency, TF over GST control) | 1.22 fold enrichment (6-mer frequency, TF over GST control)
AAAATT | 1.35 fold enrichment (6-mer frequency, TF over GST control) | 1.34 fold enrichment (6-mer frequency, TF over GST control) | 1.38 fold enrichment (6-mer frequency, TF over GST control) | 1.28 fold enrichment (6-mer frequency, TF over GST control) | 1.34 fold enrichment (6-mer frequency, TF over GST control) | 1.26 fold enrichment (6-mer frequency, TF over GST control) | 1.32 fold enrichment (6-mer frequency, TF over GST control) | 1.45 fold enrichment (6-mer frequency, TF over GST control) | 1.33 fold enrichment (6-mer frequency, TF over GST control)
AAACGG | 1.17 fold enrichment (6-mer frequency, TF over GST control) | 1.24 fold enrichment (6-mer frequency, TF over GST control) | 1.13 fold enrichment (6-mer frequency, TF over GST control) | 1.3 fold enrichment (6-mer frequency, TF over GST control) | 1.21 fold enrichment (6-mer frequency, TF over GST control) | 1.26 fold enrichment (6-mer frequency, TF over GST control) | 1.47 fold enrichment (6-mer frequency, TF over GST control) | 1.23 fold enrichment (6-mer frequency, TF over GST control) | 1.22 fold enrichment (6-mer frequency, TF over GST control)
TACCGC | 1.16 fold enrichment (6-mer frequency, TF over GST control) | 1.07 fold enrichment (6-mer frequency, TF over GST control) | 1.02 fold enrichment (6-mer frequency, TF over GST control) | 1.08 fold enrichment (6-mer frequency, TF over GST control) | 1.02 fold enrichment (6-mer frequency, TF over GST control) | 1.11 fold enrichment (6-mer frequency, TF over GST control) | 1.19 fold enrichment (6-mer frequency, TF over GST control) | 1.09 fold enrichment (6-mer frequency, TF over GST control) | 1.13 fold enrichment (6-mer frequency, TF over GST control)
TGCTCA | 1.32 fold enrichment (6-mer frequency, TF over GST control) | 1.28 fold enrichment (6-mer frequency, TF over GST control) | 1.34 fold enrichment (6-mer frequency, TF over GST control) | 1.41 fold enrichment (6-mer frequency, TF over GST control) | 1.41 fold enrichment (6-mer frequency, TF over GST control) | 1.36 fold enrichment (6-mer frequency, TF over GST control) | 1.27 fold enrichment (6-mer frequency, TF over GST control) | 1.35 fold enrichment (6-mer frequency, TF over GST control) | 1.19 fold enrichment (6-mer frequency, TF over GST control)
ACAAAA | 1.14 fold enrichment (6-mer frequency, TF over GST control) | 1.11 fold enrichment (6-mer frequency, TF over GST control) | 1.15 fold enrichment (6-mer frequency, TF over GST control) | 1.18 fold enrichment (6-mer frequency, TF over GST control) | 1.16 fold enrichment (6-mer frequency, TF over GST control) | 1.21 fold enrichment (6-mer frequency, TF over GST control) | 1.22 fold enrichment (6-mer frequency, TF over GST control) | 1.14 fold enrichment (6-mer frequency, TF over GST control) | 1.16 fold enrichment (6-mer frequency, TF over GST control)
CACTCC | 1.27 fold enrichment (6-mer frequency, TF over GST control) | 1.41 fold enrichment (6-mer frequency, TF over GST control) | 1.32 fold enrichment (6-mer frequency, TF over GST control) | 1.29 fold enrichment (6-mer frequency, TF over GST control) | 1.34 fold enrichment (6-mer frequency, TF over GST control) | 1.17 fold enrichment (6-mer frequency, TF over GST control) | 1.23 fold enrichment (6-mer frequency, TF over GST control) | 1.33 fold enrichment (6-mer frequency, TF over GST control) | 1.27 fold enrichment (6-mer frequency, TF over GST control)
TAGAAG | 1.05 fold enrichment (6-mer frequency, TF over GST control) | 1.19 fold enrichment (6-mer frequency, TF over GST control) | 1.15 fold enrichment (6-mer frequency, TF over GST control) | 1.19 fold enrichment (6-mer frequency, TF over GST control) | 1.23 fold enrichment (6-mer frequency, TF over GST control) | 1.15 fold enrichment (6-mer frequency, TF over GST control) | 1.24 fold enrichment (6-mer frequency, TF over GST control) | 1.24 fold enrichment (6-mer frequency, TF over GST control) | 1.13 fold enrichment (6-mer frequency, TF over GST control)
